Assay outcomes: PubChem BioAssay, National Center for Advancing Translational Sciences (NCATS)
4MU fluor: qHTS Assay for Spectroscopic Profiling in 4-MU Spectral Region; compound autofluorescence, 340/450 nm, 4-MU equivalents; stronger effect = higher value; max dye-equivalent concentration, M; 59,000 compounds, 11% hits; AID 589, 2007; in the data active = max dye-equivalent concentration above about 10 nM; inconclusive = mostly about 1.1 nM to 9.6 nM
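Compounds in 100 mM Tris, pH 8.0, sat 15 min at room temperature before fluorescence was read at 340 nm excitation/450 nm emission; a per-plate six-point 4-MU standard curve converted signals to dye-equivalent concentration at each compound concentration.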
A350 autofl: qHTS Assay for Spectroscopic Profiling in A350 Spectral Region; Compound autofluorescence, 340/450 nm, Alexa 350 dye-equivalents; stronger effect = higher value; max dye-equivalent concentration, M; 59,000 compounds, 11% hits; AID 590, 2007; in the data active = max dye-equivalent concentration above about 10 nM; inconclusive = mostly about 1.1 nM to 9.6 nM
HSD17B inh: qHTS Assay for Inhibitors of HSD17B4, hydroxysteroid (17-beta) dehydrogenase 4. recombinant HSD17B10, NADH fluorescence kinetic. 75,000 compounds, 7.6% hits. 3-hydroxyacyl-CoA dehydrogenase type-2 (Homo sapiens), Q99714. Potency, µM (top dose mostly 57.1 µM), inactives show at the top dose activity change, negative = inhibition, actives largely listed as inhibitors;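 note: the protocol describes HADH2 (HSD17B10) and not the HSD17B4 of the title; potency is the fitted concentration of half-maximal effect; % is set by controls: 0 for no effect and ±100 for the full control effect; nearly all actives have a fitted effect of over 70% in size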
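Activity followed as NADH fluorescence increase (ex 360, em 450 nm) every 30 seconds for 4 min, using final 90 uM beta-hydroxybutyryl CoA and 1 mM NAD+. Recombinant His-tagged enzyme, 20 nM, pH 9.0 Tris buffer, 15 min compound preincubation.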
AID923: qHTS Assay for Allosteric/Competitive Inhibitors of Caspase-1: Spectroscopic Profiling in AFC Spectral Region. AID 923, 2007. compound fluorescence, AFC spectral region (405/520 nm). 75,000 compounds, 1.1% hits. Potency, µM (top dose mostly 57.5 µM), for inactives: at the top dose fluorescence increase, hits mostly activators; note: potency is the fitted concentration of half-maximal effect; 0% is about no effect
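Baseline compound fluorescence (AFC region, 405 nm ex/520 nm em) taken from the intercept of kinetic reads with 50 nM caspase-1 and 5 uM Ac-WEHD-AFC; normalized to an on-plate AFC standard curve; compounds titrated up to 57 uM.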
CRE-bla Fsk: Cell signaling CRE-BLA (Fsk stim); CHO CRE-bla reporter (cAMP response element driving beta-lactamase), forskolin EC10, beta-lactamase ratio; Potency, µM (series often up to 38.2 µM), for the others: at the top dose activity change, negative = inhibition, actives largely listed as activators; 71,000 compounds, 2.5% hits; active = well fitted activation curve with a large enough effect in the signal ratio, with a control signal flat, not every such curve was filed as active; inconclusive = small, poorly fitted or top-dose-only effect, or effect the other way, or a change in a side signal; the % refers to the signal ratio; note: potency is the fitted concentration of half-maximal effect; % of control where 0% means no effect
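CRE-bla CHO cells stimulated with EC10 NKH 477 (water-soluble forskolin) and compound titrations, 3 h at 37C; beta-lactamase read with CCF4 after 2 h at room temperature. Activity from 460/530 nm emission ratio, AC50 values for positive or negative modulation.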
HADH2 inh: qHTS Assay for Inhibitors of HADH2 (Hydroxyacyl-Coenzyme A Dehydrogenase, Type II) | 3-hydroxyacyl-CoA dehydrogenase type-2 (Homo sapiens), Q99714 | recombinant HADH2, NADH fluorescence, beta-hydroxybutyryl-CoA | Potency, µM (series often up to 57.1 µM), inactives show at the top dose activity change, negative = inhibition, most hits filed as inhibitors | 73,000 compounds, 3.4% hits | AID 886, 2007; note: potency is the fitted concentration of half-maximal effect; % is set by controls: 0 for no effect and ±100 for the full control effect; nearly all actives have a fitted effect of over 60% in size
Target sequence (Q99714 whole entry, looked up, one chain of several): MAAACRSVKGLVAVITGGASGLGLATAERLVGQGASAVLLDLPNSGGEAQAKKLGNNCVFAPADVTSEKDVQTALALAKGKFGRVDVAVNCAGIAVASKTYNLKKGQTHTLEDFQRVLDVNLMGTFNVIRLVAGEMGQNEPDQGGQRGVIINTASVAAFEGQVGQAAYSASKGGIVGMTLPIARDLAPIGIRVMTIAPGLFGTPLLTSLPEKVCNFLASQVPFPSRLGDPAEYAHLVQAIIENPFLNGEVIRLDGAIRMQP
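Activity measured as NADH fluorescence gain (360/450 nm), taken as the change between first and last reads of a 4-min kinetic run. Conditions: pH 9.0 Tris buffer, 20 nM E. coli-expressed His-tagged enzyme, 1 mM NAD+, 90 uM beta-hydroxybutyryl-CoA; 15-min compound preincubation.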
The depositor's hits bear a star; i = inactive; ? = inconclusive; nt = not tested or not shown; ! = a repeat was not active; [ ] = another dose, or the depositor's remark. Rows were chosen to be rich in hits. Some 14% of all compounds tested hit in one or more screens of this group. Unless noted, calls come from the whole dose curve; as a rule, active = well fitted curve in the direction sought with a large enough effect; inconclusive = small, poorly fitted or top-dose-only effect, or another doubt; inactive = no such curve, though single readings can be large; an effect the other way counts as inactive or inconclusive.

SMILES	4MU fluor	A350 autofl	HSD17B inh	AID923	CRE-bla Fsk	HADH2 inh
CCOC(=O)CCc1c(C)c2ccc(OCC(=O)N(CC)CC)c(C)c2oc1=O	1.4e-08M*	1.3e-08M*	25µM*	0%	0%	20µM*
CC1(C)O[C@@H]2C[C@H]3[C@H]4C[C@H](F)C5=CC(=O)C=C[C@@]5(C)[C@@H]4[C@H](O)C[C@]3(C)[C@]2(C(=O)CO)O1	2.3e-08M*	2.4e-08M*	-16%[25.6 µM]	4%[25.7 µM]	0%[17.1 µM]	-10%[25.6 µM]
CC(C)C[C@@H](CC(=O)N[C@@H](CCC(=O)O)CC(=O)O)NC(=O)[C@@H]1CCCC[C@H]1NC(=O)C[C@H](CCCN)NC(=O)C[C@H](CO)NC(=O)[C@@H]1CNCC[C@H]1N	nt	nt	nt	nt	?	-4%
COc1ccc(OC)c(NC(=O)CN(c2ccc(OC)c(Cl)c2)S(C)(=O)=O)c1	i	i	2%	-3%	5µM*	-1%
Cc1ccc(C2C(C(=O)c3sc(-c4ccccc4)nc3C)=C(O)C(=O)N2CCN(C)C)o1 (stereo not drawn)	i	i	-2%	2%	1%	-4%
COc1cccc2cc(-c3cn4cccc(C)c4n3)c(=O)oc12	1.1e-07M*	1.4e-07M*	-3%	11%	16%	-5%
CC1=C(C#N)C(c2cn(-c3ccccc3)nc2-c2cccs2)C(C#N)=C(C)N1	3e-07M*	5.1e-07M*	?	5%	?	341%
CCOC(=O)N1CCN(c2c(-c3ccccc3)c3cc(Cl)ccc3[nH]c2=O)CC1	4.8e-08M*	3.5e-08M*	-3%	0%	7%	?
Cc1nc(NCCCO)c(C#N)c2c1COC(C)(C)C2	3.2e-07M*	3.6e-07M*	nt	nt	nt	nt
COc1ccc(CN(Cc2cccnc2)S(=O)(=O)c2ccc(-n3cnnn3)c(C)c2)cc1OC	i	i	7%	4%	15%	11%
CC(=O)Nc1ccc(S(=O)(=O)N2CCC(NC(=O)c3ccco3)CC2)cc1	i	i	4%	-2%	-8%	2%
CN(C)S(=O)(=O)c1ccc(C(=O)Nc2ccccn2)cc1	nt	nt	-2%	5%	?	6%[11.4 µM]
COc1ccccc1-c1nc(NC2CC2)c2ccccc2n1	i	i	-5%	1%	?	?
Cc1ccccc1NC(=O)CSc1nc(N)c(C#N)cc1C#N	?	?	?	1%	-5%	?
CCc1ccc(NS(=O)(=O)c2ccc(Cl)cc2OC)cc1	nt	nt	-8%	0%	nt	6%
CCc1cc(C(=O)Cc2nc3ccccc3[nH]2)c(O)cc1O	2.2e-07M*	2.7e-07M*	32µM*	-1%	2%	-28%
CC(C)N1C(=O)CCC1C(=O)NCc1ccccc1Cl (stereo not drawn)	nt	nt	2%	3%	0%	7%
Cc1nc(C)c(C(=O)C2=C(O)C(=O)N(CCN3CCOCC3)C2c2ccco2)s1 (stereo not drawn)	9.6e-08M*	1.3e-07M*	-29%	10%	7%	2%
COc1ccccc1-c1ccc2ncnc(N3CCOCC3)c2c1	i	i	-3%	-2%	?	-7%
CS/C(=N\S(=O)(=O)c1cccs1)NC(=O)CSc1nc2ccccc2s1	i	i	4µM*	-2%	-9%	13µM*
CSc1nnc(-c2ccc(S(=O)(=O)N3CCCC3)cc2)n1C	i	i	32µM*	0%	1%	?
c1ccc(-c2cc(-c3nc(-c4ccccn4)no3)c3ccccc3n2)cc1	nt	nt	?	3%	3.2µM*	12%
COCC#Cc1ccc(C2C(C)CCC3C(=O)N4C(CCC(C)C4c4ccc(C#CCOC)cc4)C(=O)N32)cc1 (stereo not drawn)	nt	nt	-5%[11.4 µM]	0%[11.5 µM]	nt	0%[11.4 µM]
Cc1cc2ccccc2n1CCNC(=O)C(C)C	nt	nt	5%	7%	13µM*	14%
O=C(CCn1c(=O)oc2ccccc21)N1CCCCCC1	i	i	3%	-1%	0%	7%
SMILES	4MU fluor	A350 autofl	HSD17B inh	AID923	CRE-bla Fsk	HADH2 inh
Cc1oc2cc(O)ccc2c(=O)c1N1C(=O)c2ccccc2C1=O	nt	nt	i	3%	10%	91%
COc1ccccc1NC(=O)CSc1nnnn1-c1ccc2c(c1)OCO2	i	i	-5%	1%	?	-1%
Cc1oc(-c2ccccc2F)nc1CSCC(=O)NCc1ccc2c(c1)OCO2	i	i	-3%	0%	21%	-6%
C=CCCCCCCCCCCCC(O)CC(O)CO (stereo not drawn) (tested in a mixture with another compound)	nt	nt	-3%	0%	nt	nt
O=C(CCNC(=O)Cn1ccc2ccccc2c1=O)NCCN1CCN(c2cccc(Cl)c2)CC1	2.3e-08M*	2.2e-08M*	-8%	0%	-14%	5%
COC(=O)c1ccccc1COn1c(=O)c(C)[n+]([O-])c2ccccc21	2.4e-08M*	2.3e-08M*	-23%	-1%	-8%	8%
CCOC(=O)NC(Nc1sc2c(c1C(=O)OC)CCN(C)C2)(C(F)(F)F)C(F)(F)F	3.1e-08M*	3.6e-08M*	nt	nt	nt	nt
c1ccc2c3c([nH]c2c1)-c1[nH]ncc1CC3	?	?	13µM*	6%	-16%	10µM*
Cc1nn(-c2ccccn2)c2c1C(c1ccsc1)C1=C(CCCC1=O)N2 (stereo not drawn)	3.8e-07M*	3.5e-07M*	25µM*	2%	3.2µM*	?
C=CC(C1=CC(=O)C(OC)=CC1=O)c1ccc(O)cc1 (stereo not drawn)	nt	nt	-8%	0%	nt	nt
O=C(O)CCC(=O)NCC1OCCc2ccccc21 (stereo not drawn)	i	i	10%	0%	-18%	3%
CCOC(=O)C1CCCN(C(=O)c2cc(-c3ccccc3)on2)C1 (stereo not drawn)	i	i	-1%	1%	?	-2%
COc1ccc(/C(O)=C2/C(=O)C(=O)N(CCCN(C)C)C2c2ccc(C)o2)cc1Cl (stereo not drawn)	i	i	nt	nt	nt	nt
COC(=O)c1sc(=S)sc1C(=O)OC	i	i	-14%	0%	?	?
CCOC(=O)CCC(=O)N1CCNC(=O)C1	nt	nt	-4%	-4%	20%	-5%
CC(C)CCSc1nc(N)c(C#N)cc1C#N	?	?	13µM*	5%	7%	?
Cc1nc2cnc(Oc3ccccc3)nc2n(CCC#N)c1=O	i	i	-4%	0%	-2%	-8%
Cc1nc(C)c(C(=O)C2=C(O)C(=O)N(CCN3CCOCC3)C2c2cccs2)s1 (stereo not drawn)	i	i	-1%	2%	?	-14%
C[C@H]1[C@H](C)CC[C@@]2(C(=O)O)CC[C@]3(C)C(=CC[C@H]4[C@@]5(C)C[C@@H](O)[C@H](O)[C@@](C)(CO)[C@@H]5CC[C@@]43C)[C@@H]12	i	i	nt	nt	1%	7%
CCCCNC(=O)c1cccc(C(=O)NCCCC)c1	i	i	5%	2%	-2%	9%
N#Cc1cn(-c2ccccc2)nc1-c1ccc2c(c1)OCCO2	i	i	20µM*	0%	12%	3%
COc1ccc(OC2C=CC(C#Cc3ccccc3)OC2CO)cc1 (stereo not drawn)	nt	nt	-9%[11.4 µM]	-3%[11.5 µM]	nt	2%[11.4 µM]
O=C(O)Cc1ccc(O)c(O)c1	i	i	?	-1%	8%	0.5µM*
c1ccc(Cn2nnc3c(N4CCc5ccccc54)ncnc32)cc1	1.1e-06M*	8.5e-07M*	?	0%	0%	25µM*
